# Measurements reported in PubChem BioAssay (EPA / NIEHS).
# Several values for one entry are separate records, joined by “and”; a condition that tells them apart may be missing. Equal values may be shown once. Records with an inconclusive call do not appear. Some compounds were tested as several samples or in several runs, with calls that do not always agree. Activity calls are given as the source filed them. Rule for the calls, unless noted: active = hit-call score of the fitted dose curve at least 0.9, where 1 is the maximum; inactive = score below 0.9.
# Key:
# [1] = target: human RAR-related Orphan Receptor beta (RORb), RORB (gene 6096) (UniProt Q92753); experiment: ATG_RORb_TRANS: Attagene TRANS-FACTORIAL HepG2 Assay for human RAR-related Orphan Receptor beta (RORb) (AID 2283010; active = hit-call score of the fitted dose curve at least 0.9, where 1 is the maximum)
# Sequence of human RAR-related Orphan Receptor beta (RORb), RORB (gene 6096) (Q92753 whole entry, looked up, the tested form may be a part): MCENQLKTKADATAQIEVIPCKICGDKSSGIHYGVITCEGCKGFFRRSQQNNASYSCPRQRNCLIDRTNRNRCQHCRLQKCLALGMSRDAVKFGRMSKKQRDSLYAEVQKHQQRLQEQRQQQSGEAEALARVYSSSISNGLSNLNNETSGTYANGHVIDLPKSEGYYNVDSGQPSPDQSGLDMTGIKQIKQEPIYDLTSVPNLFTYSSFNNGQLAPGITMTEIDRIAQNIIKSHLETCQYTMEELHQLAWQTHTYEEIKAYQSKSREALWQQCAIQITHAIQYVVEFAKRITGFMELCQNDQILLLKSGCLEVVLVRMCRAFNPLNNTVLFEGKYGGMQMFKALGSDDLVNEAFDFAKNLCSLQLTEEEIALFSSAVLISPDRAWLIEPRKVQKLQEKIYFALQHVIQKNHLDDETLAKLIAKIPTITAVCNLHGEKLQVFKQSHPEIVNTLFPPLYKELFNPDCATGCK
# Procedure, shortened: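 Transfect HepG2 with multiple GAL4-UAS reporter transcription units; dose chemicals for 24 h; isolate RNA, reverse-transcribe and PCR-amplify reporter sequences; label, digest and resolve fragments by capillary electrophoresis; fit increases relative to DMSO.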
# [2] = target: Retinoic acid receptor RXR-alpha (Homo sapiens) (UniProt P19793); experiment: ATG_RXRa_TRANS: Attagene TRANS-FACTORIAL HepG2 Assay for human Retinoid X Receptor alpha (RXRa) (AID 2283012; active = hit-call score of the fitted dose curve at least 0.9, where 1 is the maximum)
# Sequence of Retinoic acid receptor RXR-alpha (Homo sapiens) (P19793 whole entry, looked up, the tested form may be a part): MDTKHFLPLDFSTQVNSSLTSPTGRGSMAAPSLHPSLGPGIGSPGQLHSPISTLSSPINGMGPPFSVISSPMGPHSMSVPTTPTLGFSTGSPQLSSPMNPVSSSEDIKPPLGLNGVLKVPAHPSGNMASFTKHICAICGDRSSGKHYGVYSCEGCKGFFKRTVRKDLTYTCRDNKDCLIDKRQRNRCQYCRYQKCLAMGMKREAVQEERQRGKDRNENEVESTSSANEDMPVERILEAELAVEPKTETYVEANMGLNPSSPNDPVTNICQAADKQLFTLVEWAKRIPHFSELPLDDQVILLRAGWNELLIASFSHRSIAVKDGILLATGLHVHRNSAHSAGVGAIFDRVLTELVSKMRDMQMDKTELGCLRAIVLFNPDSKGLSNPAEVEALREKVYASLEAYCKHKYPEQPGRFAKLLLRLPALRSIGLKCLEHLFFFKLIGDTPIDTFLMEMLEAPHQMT
# Procedure, shortened: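 Measures exogenous chimeric NR-GAL4 activity in transfected HepG2 liver cells after 24 h of dosing. Induced reporter mRNA was detected by RT-PCR with capillary electrophoresis, and gain of signal was analysed against DMSO.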
# [3] = target: human Retinoid X Receptor beta (RXRb), RXRB (gene 6257) (UniProt P28702); experiment: ATG_RXRb_TRANS: Attagene TRANS-FACTORIAL HepG2 Assay for human Retinoid X Receptor beta (RXRb) (AID 2283013; active = hit-call score of the fitted dose curve at least 0.9, where 1 is the maximum)
# Sequence of human Retinoid X Receptor beta (RXRb), RXRB (gene 6257) (P28702 whole entry, looked up, the tested form may be a part): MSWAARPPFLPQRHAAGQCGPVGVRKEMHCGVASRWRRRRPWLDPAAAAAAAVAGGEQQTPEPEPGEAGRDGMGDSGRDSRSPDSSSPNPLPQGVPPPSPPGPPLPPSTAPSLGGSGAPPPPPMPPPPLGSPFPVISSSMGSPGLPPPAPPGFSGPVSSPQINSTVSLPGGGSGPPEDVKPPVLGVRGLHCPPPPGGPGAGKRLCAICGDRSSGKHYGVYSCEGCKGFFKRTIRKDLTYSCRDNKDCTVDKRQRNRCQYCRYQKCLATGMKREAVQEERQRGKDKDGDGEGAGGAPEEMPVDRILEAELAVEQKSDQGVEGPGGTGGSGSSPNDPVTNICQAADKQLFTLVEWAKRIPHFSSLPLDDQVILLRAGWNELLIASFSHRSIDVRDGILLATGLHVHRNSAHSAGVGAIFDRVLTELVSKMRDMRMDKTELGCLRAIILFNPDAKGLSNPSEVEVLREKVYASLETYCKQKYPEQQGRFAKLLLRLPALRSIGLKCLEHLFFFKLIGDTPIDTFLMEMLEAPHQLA
# Procedure, shortened: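 Chimeric receptor-Gal4 activity was assessed in transiently transfected human HepG2 cells after 24 h exposure. Transcripts from GAL4-UAS reporters were quantified by fluorescent RT-PCR and capillary electrophoresis, with DMSO as negative control and baseline.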
# [4] = target: human Thyroid Receptor alpha (THRa1), THRA (gene 7067) (UniProt P10827); experiment: ATG_THRa1_TRANS: Attagene TRANS-FACTORIAL HepG2 Assay for human Thyroid Receptor alpha (THRa1) (AID 2283014; active = hit-call score of the fitted dose curve at least 0.9, where 1 is the maximum)
# Sequence of human Thyroid Receptor alpha (THRa1), THRA (gene 7067) (P10827 whole entry, looked up, the tested form may be a part): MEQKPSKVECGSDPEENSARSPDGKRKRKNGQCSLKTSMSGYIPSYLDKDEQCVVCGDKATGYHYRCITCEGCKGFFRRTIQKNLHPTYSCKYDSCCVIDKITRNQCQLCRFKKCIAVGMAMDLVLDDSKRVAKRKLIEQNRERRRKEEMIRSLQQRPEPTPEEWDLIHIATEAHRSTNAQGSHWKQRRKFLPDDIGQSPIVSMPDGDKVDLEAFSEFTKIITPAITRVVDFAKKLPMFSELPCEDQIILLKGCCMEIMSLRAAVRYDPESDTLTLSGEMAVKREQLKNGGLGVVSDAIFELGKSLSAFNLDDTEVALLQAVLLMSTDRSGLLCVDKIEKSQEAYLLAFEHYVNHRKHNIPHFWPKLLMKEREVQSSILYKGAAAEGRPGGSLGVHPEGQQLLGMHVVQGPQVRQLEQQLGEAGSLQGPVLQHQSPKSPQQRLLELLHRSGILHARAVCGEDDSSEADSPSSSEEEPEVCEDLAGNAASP
# Procedure, shortened: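 HepG2 cells transiently transfected with multiplexed GAL4-UAS reporter units for exogenous chimeric THRa1-Gal4; reporter mRNA measured 24 h after dosing by RT-PCR, 6-FAM labelling, HpaI digestion and capillary electrophoresis. Gain-of-signal fitted versus DMSO baseline.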
# [5] = read-out: E-selectin (Homo sapiens) (UniProt P16581); experiment: BSK_3C_Eselectin: BioMAP Diversity Plus: 3C Assay for Eselectin Biomarker Activity (AID 2283015); conditions: primary human endothelial cells (HUVEC); actives raise or lower the signal;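 for outcome: cell surface E-selectin protein quantified by ELISA 24 h after dosing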
# Procedure, shortened: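 Primary human umbilical vein endothelial cells (3C system) were dosed with chemical and cell-surface E-selectin measured by ELISA 24 h later. Bidirectional curve fitting used DMSO as negative control and baseline.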
# [6] = read-out: Interleukin-1 alpha (IL1a), IL1A (gene 3552); experiment: BSK_BE3C_IL1a: BioMAP Diversity Plus: BE3C Assay for Interleukin-1 alpha (IL1a) Biomarker Activity (AID 2283016); conditions: primary human bronchial epithelial cells; actives raise or lower the signal
# Procedure, shortened: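 Signal from IL-1a ELISA, taken 24 h after chemical dosing of human bronchial epithelial cells, is compared with DMSO as baseline using bidirectional curve fitting.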
# [7] = read-out: Monocyte Chemoattractant Protein-1 (MCP1), CCL2 (gene 6347); experiment: BSK_3C_MCP1: BioMAP Diversity Plus: 3C Assay for Monocyte Chemoattractant Protein-1 (MCP1) Biomarker Activity (AID 2283017); conditions: primary human endothelial cells (HUVEC); actives raise or lower the signal
# Procedure, shortened: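 Primary human umbilical vein endothelial cells (3C system) were exposed to test chemical for 24 h, after which MCP-1 was quantified by ELISA. Activity was fitted bidirectionally against DMSO as negative control and baseline.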
# [8] = read-out: Monocyte Chemoattractant Protein-1 (MCP1), CCL2 (gene 6347); experiment: BSK_4H_MCP1: BioMAP Diversity Plus: 4H Assay for Monocyte Chemoattractant Protein-1 (MCP1) Biomarker Activity (AID 2283018); conditions: primary human endothelial cells (HUVEC); actives raise or lower the signal
# Procedure, shortened: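 Endothelial cells from umbilical vein were treated with test chemical, then after 24 h MCP-1 levels were quantified by ELISA; endpoint values came from bidirectional fitting with DMSO as baseline of activity.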
# [9] = read-out: Human Leukocyte Antigen - DR isotype (HLADR), HLA-DRA (gene 3122); experiment: BSK_3C_HLADR: BioMAP Diversity Plus: 3C Assay for Human Leukocyte Antigen - DR isotype (HLADR) Biomarker Activity (AID 2283019); conditions: primary human endothelial cells (HUVEC); actives raise or lower the signal;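 for outcome: ELISA of cell-surface HLA-DR on HUVEC 24 h after dosing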
# Procedure, shortened: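 Primary human umbilical vein endothelial cells (3C system) were dosed with compound and cell-surface HLA-DR was quantified by ELISA at 24 h. Activity was fitted bidirectionally against DMSO as negative control and baseline.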
# [10] = target: human RAR-related Orphan Receptor gamma (RORg), RORC (gene 6097) (UniProt P51449); experiment: ATG_RORg_TRANS: Attagene TRANS-FACTORIAL HepG2 Assay for human RAR-related Orphan Receptor gamma (RORg) (AID 2283011; active = hit-call score of the fitted dose curve at least 0.9, where 1 is the maximum)
# Sequence of human RAR-related Orphan Receptor gamma (RORg), RORC (gene 6097) (P51449 whole entry, looked up, the tested form may be a part): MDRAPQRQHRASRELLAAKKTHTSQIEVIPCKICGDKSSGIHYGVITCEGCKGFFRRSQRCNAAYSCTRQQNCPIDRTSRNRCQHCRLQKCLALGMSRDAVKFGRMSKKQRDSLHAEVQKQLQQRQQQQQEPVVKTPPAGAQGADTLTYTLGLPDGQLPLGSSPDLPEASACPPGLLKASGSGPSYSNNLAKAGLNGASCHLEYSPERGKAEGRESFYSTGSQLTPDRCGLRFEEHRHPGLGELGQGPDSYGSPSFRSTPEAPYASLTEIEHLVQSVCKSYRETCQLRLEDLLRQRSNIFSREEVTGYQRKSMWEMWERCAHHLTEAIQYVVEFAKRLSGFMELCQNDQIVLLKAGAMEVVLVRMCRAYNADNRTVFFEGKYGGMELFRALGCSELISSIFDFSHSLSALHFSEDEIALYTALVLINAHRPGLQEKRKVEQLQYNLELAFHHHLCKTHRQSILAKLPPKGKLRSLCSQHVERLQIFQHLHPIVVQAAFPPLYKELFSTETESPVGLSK
# Procedure, shortened: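 Readout: reporter transcript induction (RT-PCR, fluorescent primer extension, capillary electrophoresis) after 24 h compound exposure of transiently transfected HepG2 cells carrying a RORg-Gal4 chimera and GAL4-UAS reporters; DMSO served as baseline, with increasing signal fitted.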
# Sequence of E-selectin (Homo sapiens) (P16581 whole entry, looked up): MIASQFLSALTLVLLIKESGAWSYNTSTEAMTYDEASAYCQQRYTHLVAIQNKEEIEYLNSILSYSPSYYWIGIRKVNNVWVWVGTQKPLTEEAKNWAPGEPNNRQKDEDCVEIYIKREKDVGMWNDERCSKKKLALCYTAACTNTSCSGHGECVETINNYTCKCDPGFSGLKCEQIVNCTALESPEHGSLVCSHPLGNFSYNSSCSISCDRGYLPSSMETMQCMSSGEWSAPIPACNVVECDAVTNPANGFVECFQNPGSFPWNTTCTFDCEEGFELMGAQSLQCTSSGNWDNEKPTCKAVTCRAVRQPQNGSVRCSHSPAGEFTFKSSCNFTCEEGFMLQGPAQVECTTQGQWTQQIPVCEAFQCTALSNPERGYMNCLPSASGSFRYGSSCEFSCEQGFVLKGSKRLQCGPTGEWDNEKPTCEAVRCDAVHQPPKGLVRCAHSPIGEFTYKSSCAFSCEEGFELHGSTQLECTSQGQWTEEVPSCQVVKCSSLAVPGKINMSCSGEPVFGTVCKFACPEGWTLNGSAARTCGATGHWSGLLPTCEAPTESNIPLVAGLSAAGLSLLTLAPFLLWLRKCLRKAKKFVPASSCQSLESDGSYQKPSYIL
smiles,measurement,setting,value
CCCOC(=O)c1ccc(C(=O)OCCC)nc1,outcome,[1],inactive
same,outcome,[2],inactive
same,outcome,[3],inactive
same,outcome,[4],inactive
same,outcome,[5],inactive
same,outcome,[6],inactive
same,outcome,[7],inactive
same,outcome,[8],inactive
same,outcome,[9],inactive
CN(C)C(=O)Nc1ccc(Cl)c(Cl)c1,outcome,[1],inactive
same,outcome,[10],inactive
same,outcome,[2],inactive
same,outcome,[3],inactive
same,outcome,[4],inactive
same,outcome,[5],inactive
same,outcome,[6],inactive
same,outcome,[7],inactive
same,outcome,[8],inactive
CCNc1nc(N)nc(Cl)n1,outcome,[1],inactive
same,outcome,[2],inactive
same,outcome,[3],inactive
same,outcome,[4],inactive
same,outcome,[5],inactive
same,outcome,[6],inactive
same,outcome,[7],inactive
same,outcome,[8],inactive
same,outcome,[9],inactive
CCOC(=O)C(C)Oc1ccc(Oc2nc3ccc(Cl)cc3o2)cc1 (stereo not given),outcome,[2],inactive
same,outcome,[3],inactive
same,outcome,[4],inactive
same,outcome,[5],inactive
same,outcome,[6],inactive
same,AC50,[7],20 µM (active)
same,outcome,[8],inactive
same,AC50,[9],20 µM (active)
O=C(c1ccccc1)C1CCCCC1,outcome,[2],inactive
same,AC50,[3],121 µM (active) and 57 µM (active) and 100 µM (active)
same,outcome,[3],inactive
same,outcome,[4],inactive
same,outcome,[5],inactive
same,outcome,[6],inactive
same,outcome,[7],inactive
same,outcome,[8],inactive
same,outcome,[9],inactive
CCN(CC)C(=O)c1cccc(C)c1,outcome,[10],inactive
same,outcome,[2],inactive
same,outcome,[3],inactive
same,outcome,[4],inactive
same,outcome,[5],inactive
same,outcome,[6],inactive
same,outcome,[7],inactive
same,outcome,[8],inactive
COC(=O)c1ccccc1S(=O)(=O)NC(=O)Nc1nc(OC(F)F)cc(OC(F)F)n1,outcome,[5],inactive
same,outcome,[6],inactive
same,outcome,[7],inactive
same,outcome,[8],inactive
same,outcome,[9],inactive
COC(=O)c1ccccc1C(=O)O,outcome,[4],inactive
same,outcome,[5],inactive
same,outcome,[6],inactive
same,outcome,[7],inactive
same,outcome,[8],inactive
CCOC(=O)COc1cc(-n2ncc(C(F)(F)F)c(C)c2=O)c(F)cc1Cl,outcome,[10],inactive
same,outcome,[3],inactive
same,outcome,[4],inactive
same,outcome,[5],inactive
same,outcome,[6],inactive
same,outcome,[7],inactive
same,outcome,[8],inactive
CCCOC(=O)NCCCN(C)C,outcome,[2],inactive
same,outcome,[3],inactive
same,outcome,[5],inactive
same,outcome,[6],inactive
same,outcome,[7],inactive
same,outcome,[8],inactive
CC(C)(C)[C@@H](O)[C@@H](Cc1ccc(Cl)cc1)n1cncn1,outcome,[10],inactive
same,outcome,[3],inactive
same,outcome,[4],inactive
same,outcome,[5],inactive
same,outcome,[6],inactive
same,outcome,[7],inactive
same,outcome,[8],inactive
COC(=O)CSc1cc(N=c2sc(=O)n3n2CCCC3)c(F)cc1Cl,outcome,[2],inactive
same,outcome,[4],inactive
same,outcome,[5],inactive
same,outcome,[6],inactive
same,outcome,[7],inactive
same,outcome,[8],inactive
CCCCC(CC)CN1C(=O)C2C3C=CC(C3)C2C1=O (stereo not given),outcome,[2],inactive
same,outcome,[3],inactive
same,outcome,[5],inactive
same,outcome,[6],inactive
same,outcome,[7],inactive
same,AC50,[8],19.2 µM (active)
same,AC50,[9],30.6 µM (active)
CCOC(=O)NCCOc1ccc(Oc2ccccc2)cc1,outcome,[2],inactive
same,outcome,[3],inactive
same,outcome,[4],inactive
same,AC50,[5],21.3 µM (active)
same,outcome,[6],inactive
same,AC50,[7],28.5 µM (active)
same,AC50,[8],18.7 µM (active)
CC(=O)S[C@@H]1CC2=CC(=O)CC[C@]2(C)[C@H]2CC[C@@]3(C)[C@@H](CC[C@@]34CCC(=O)O4)[C@H]12,outcome,[10],inactive
same,outcome,[2],inactive
same,outcome,[4],inactive
same,AC50,[5],20 µM (active)
same,outcome,[6],inactive
same,AC50,[7],27.7 µM (active)
same,AC50,[8],20 µM (active)
same,AC50,[9],26.3 µM (active)
CCCN(CCC)c1c([N+](=O)[O-])cc(C(F)(F)F)c(N)c1[N+](=O)[O-],outcome,[10],inactive
same,outcome,[4],inactive
same,AC50,[5],14.9 µM (active)
same,AC50,[6],31.3 µM (active)
same,AC50,[7],29.4 µM (active)
same,AC50,[8],29.7 µM (active)
c1ccc2[nH]c(-c3cscn3)nc2c1,outcome,[10],inactive
same,outcome,[2],inactive
same,outcome,[3],inactive
same,outcome,[5],inactive
same,outcome,[6],inactive
same,outcome,[7],inactive
same,outcome,[8],inactive
COc1nc(C)nc(NC(=O)NS(=O)(=O)c2ccccc2OCCCl)n1,outcome,[2],inactive
same,outcome,[3],inactive
same,outcome,[5],inactive
same,outcome,[6],inactive
same,outcome,[7],inactive
same,outcome,[8],inactive
same,outcome,[9],inactive
CCCCC(CC)COC(=O)c1ccccc1C(=O)O (stereo not given),outcome,[10],inactive
same,outcome,[2],inactive
same,outcome,[3],inactive
same,outcome,[4],inactive
same,outcome,[5],inactive
same,outcome,[6],inactive
same,outcome,[7],inactive
same,outcome,[8],inactive
same,outcome,[9],inactive
C[C@]12C[C@H](O)[C@H]3[C@@H](CCC4=CC(=O)CC[C@@]43C)[C@@H]1CC[C@@H]2C(=O)CO,outcome,[10],inactive
same,outcome,[2],inactive
same,outcome,[3],inactive
same,outcome,[4],inactive
same,outcome,[5],inactive
same,outcome,[6],inactive
same,outcome,[7],inactive
same,outcome,[8],inactive
same,outcome,[9],inactive
CCOC(=O)c1ccc(O)cc1,outcome,[2],inactive
same,outcome,[3],inactive
same,outcome,[4],inactive
same,outcome,[5],inactive
same,outcome,[6],inactive
same,outcome,[7],inactive
same,outcome,[8],inactive
COc1c(Cl)ccc(Cl)c1C(=O)O,outcome,[2],inactive
same,outcome,[4],inactive
same,outcome,[5],inactive
same,outcome,[6],inactive
same,outcome,[7],inactive
same,outcome,[8],inactive
CCSC(=O)N(CC(C)C)CC(C)C,outcome,[10],inactive
same,outcome,[2],inactive
same,outcome,[3],inactive
same,outcome,[5],inactive
same,outcome,[6],inactive
same,outcome,[7],inactive
same,outcome,[8],inactive
same,outcome,[9],inactive
COC(=O)c1ccc(I)cc1S(=O)(=O)NC(=O)Nc1nc(C)nc(OC)n1,outcome,[5],inactive
same,outcome,[6],inactive
same,outcome,[7],inactive
same,outcome,[8],inactive
CCCCOCCOCCOCc1cc2c(cc1CCC)OCO2,outcome,[10],inactive
same,outcome,[2],inactive
same,outcome,[3],inactive
same,outcome,[5],inactive
same,outcome,[6],inactive
same,outcome,[7],inactive
same,outcome,[8],inactive
CSC(=O)c1cccc2nnsc12,outcome,[3],inactive
same,outcome,[4],inactive
same,outcome,[5],inactive
same,outcome,[6],inactive
same,outcome,[7],inactive
same,outcome,[8],inactive
O=C(O)C1(C(=O)Nc2ccc(Cl)cc2Cl)CC1,outcome,[10],inactive
same,outcome,[2],inactive
same,outcome,[5],inactive
same,outcome,[6],inactive
same,outcome,[7],inactive
same,outcome,[8],inactive
C#C[C@]1(O)CC[C@H]2[C@@H]3CCC4=CC(=O)CC[C@@H]4[C@H]3CC[C@@]21CC,outcome,[2],inactive
same,outcome,[3],inactive
same,outcome,[4],inactive
same,outcome,[5],inactive
same,outcome,[6],inactive
same,outcome,[7],inactive
same,outcome,[8],inactive
c1ccc(Nc2ccccc2)cc1,outcome,[2],inactive
same,outcome,[3],inactive
same,outcome,[5],inactive
same,outcome,[6],inactive
same,outcome,[7],inactive
same,outcome,[8],inactive
COC(=O)c1cccc(C)c1S(=O)(=O)NC(=O)Nc1nc(OCC(F)(F)F)nc(N(C)C)n1,outcome,[2],inactive
same,outcome,[4],inactive
same,outcome,[5],inactive
same,outcome,[6],inactive
same,outcome,[7],inactive
same,outcome,[8],inactive
CCN(Cc1c(F)cccc1Cl)c1c([N+](=O)[O-])cc(C(F)(F)F)cc1[N+](=O)[O-],outcome,[10],inactive
same,outcome,[2],inactive
same,outcome,[3],inactive
same,outcome,[5],inactive
same,outcome,[6],inactive
same,outcome,[7],inactive
same,AC50,[8],11.3 µM (active)
C=CCOC(Cn1ccnc1)c1ccc(Cl)cc1Cl (stereo not given),outcome,[10],inactive
same,outcome,[3],inactive
same,outcome,[5],inactive
same,outcome,[6],inactive
same,outcome,[7],inactive
same,AC50,[8],27.7 µM (active)
CC(=O)[C@H]1CC[C@H]2[C@@H]3CCC4=CC(=O)CC[C@]4(C)[C@H]3CC[C@]12C,outcome,[2],inactive
same,AC50,[5],10.1 µM (active)
same,outcome,[6],inactive
same,AC50,[7],8.12 µM (active)
same,AC50,[8],12.7 µM (active)
same,AC50,[9],20 µM (active)
